A short description of test [1]: A CellTox Green Cytotoxicity Assay to monitor cytotoxicity in HEK293 cells - 32 hour (AID 1224881). Further: nearly all actives have a fitted effect of over 40% in size. Further: potency means the concentration at half of the fitted maximal effect. The essentials:
(§1)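 Nonlytic real-time cytotoxicity: HEK293 + CellTox Green reagent plated, 5 h preincubation, pintool compound addition (23 nL in DMSO), 37 C for 40 h, fluorescence measured at successive time points.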

The nature of test [2]: A CellTox Green Cytotoxicity Assay to monitor cytotoxicity in HepG2 cells - 0 hour (AID 1224882). Further: nearly all actives have a fitted effect of over 35% in size. The essentials:
(§2)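 Read-out is fluorescence of a cyanine dye excluded from live cells that stains DNA of dead HepG2 cells, with signal proportional to cytotoxicity. Plates were read at 0, 8, 16, 24, 32 and 40 h after compound addition.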

The nature of test [3]: A CellTox Green Cytotoxicity Assay to monitor cytotoxicity in HepG2 cells - 32 hour (AID 1224883). Further: nearly all actives have a fitted effect of over 50% in size. Further: potency means the concentration at half of the fitted maximal effect. In outline: as §2
A short description of test [4]: A CellTox Green Cytotoxicity Assay to monitor cytotoxicity in HEK293 cells - 8 hour (AID 1224884). Further: nearly all actives have a fitted effect of over 35% in size. Further: potency means the concentration at half of the fitted maximal effect. In outline: as §1
Test [5] in a line: qHTS RealTime-Glo MT Cell Viability Assay in HepG2 cells - 16 hour (AID 1224885). Further: nearly all actives have a fitted effect of over 50% in size. Further: potency means the concentration at half of the fitted maximal effect. The essentials: (§3)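 Real-time, nonlytic viability: 600 HepG2 cells/well mixed with NanoLuc enzyme plus prosubstrate; 5 h settle, compound (DMSO) added by pintool; luminescence monitored over 40 h at 37 C.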
(In qHTS, concentration-response curves come from the screen itself.)

Test [6] is described as follows: qHTS RealTime-Glo MT Cell Viability Assay in HEK293 cells - 24 hour (AID 1224886). Further: nearly all actives have a fitted effect of over 50% in size. Further: potency means the concentration at half of the fitted maximal effect. On activity change, negative = cytotoxicity: top concentration of the series differs between compounds. In outline:
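Cells + reagent dispensed (600 cells/well, HEK293) → 5 h at 37 C/5% CO2 → 23 nL compound in DMSO pinned → 40 h at 37 C → luminescence read at 0, 8, 16, 24, 32, 40 h.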

Test [7] in a line: qHTS RealTime-Glo MT Cell Viability Assay in HEK293 cells - 8 hour (AID 1224887). Further: nearly all actives have a fitted effect of over 50% in size. Further: potency means the concentration at half of the fitted maximal effect. On activity change, negative = cytotoxicity: top concentration of the series differs between compounds. In outline:
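Cells were seeded together with NanoLuc luciferase and a prosubstrate that viable cells reduce to a luciferase substrate. After a 5 h incubation at 37 C/5% CO2, compounds were added and luminescence was measured repeatedly during 40 h of treatment.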

The nature of test [8]: A CellTox Green Cytotoxicity Assay to monitor cytotoxicity in HEK293 cells - 16 hour (AID 1224888). Further: nearly all actives have a fitted effect of over 35% in size. Further: potency means the concentration at half of the fitted maximal effect. The essentials:
as §1

Test [9] is described as follows: qHTS RealTime-Glo MT Cell Viability Assay in HepG2 cells - 0 hour (AID 1224889). Further: nearly all actives have a fitted effect of over 50% in size. In outline: as §3
A short description of test [10]: A CellTox Green Cytotoxicity Assay to monitor cytotoxicity in HepG2 cells - 8 hour (AID 1224890). Further: nearly all actives have a fitted effect of over 45% in size. Further: potency means the concentration at half of the fitted maximal effect. The essentials: as §2
The nature of test [11]: qHTS assay to identify small molecule antagonists of the estrogen receptor alpha (ER-alpha) signaling pathway using the BG1 cell line in the presence of 0.1 nM 17-beta-estradiol - cell viability counter screen (AID 1259241). Further: nearly all actives have a fitted effect of over 40% in size. Further: potency means the concentration at half of the fitted maximal effect. In outline:
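Following 5 days in phenol red-free medium with charcoal-stripped serum, VM7Luc4E2 cells received test compounds alongside 0.1 nM 17beta-estradiol (final) at 37C for 22 hr. Live cells were then quantified via protease-substrate fluorescence.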

Test [12] is described as follows: qHTS assay to identify small molecule antagonists of the androgen receptor (AR) signaling pathway using the MDA cell line in the presence of 0.5 nM R1881 - cell viability counter screen (AID 1259242). Further: nearly all actives have a fitted effect of over 45% in size. Further: potency means the concentration at half of the fitted maximal effect. In outline: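 Counter screen for cytotoxicity run in the same wells as the AR antagonist reporter screen: MDA-kb2 cells were treated 16 hr with test compounds and 0.5 nM R1881, then live-cell protease activity was measured by fluorescence.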

For test [13], the target named is Androgen receptor (Homo sapiens) (UniProt P10275). Kind of test: qHTS assay to identify small molecule antagonists of the androgen receptor (AR) signaling pathway using the MDA cell line in the presence of 0.5 nM R1881 (AID 1259243). Further: nearly all actives have a fitted effect of over 50% in size. Further: potency means the concentration at half of the fitted maximal effect. In outline:
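Luciferase luminescence is the read-out: compounds are tested for suppressing 0.5 nM R1881-driven MMTV reporter activity in MDA-kb2 cells after 16 hr at 37C.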

Test [14] can be described thus: qHTS assay to identify small molecule agonists of the sonic hedgehog signaling (Shh) pathway - cell viability counter screen (AID 1259366). Further: nearly all actives have a fitted effect of over 50% in size. Further: potency means the concentration at half of the fitted maximal effect. In outline:
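Compounds in DMSO were pin-transferred onto 3T3 Gli1-Luc cells that had settled 4hr; plates then stood 24hr at 37C and 5% CO2. One hour before the end, CellTiter-Fluor was added and fluorescence recorded.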

The nature of test [15]: qHTS assay to identify small molecule antagonists of the sonic hedgehog signaling (Shh) pathway - cell viability counter screen (AID 1259367). Further: nearly all actives have a fitted effect of over 55% in size. Further: potency means the concentration at half of the fitted maximal effect. In outline:
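Seed 3T3 Gli1-Luc cells at 2,000 per well; incubate 4 hr; add compound in DMSO, then conditioned medium; incubate at 37C with 5% CO2; add CellTiter-Fluor after 23 hr; read fluorescence 1 hr later.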

Test [16] in a line: qHTS assay to identify small molecule agonists of the sonic hedgehog signaling (Shh) pathway (AID 1259368; calls by dose curve;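 further: NIH/3T3-derived 3T3Gli1-Luc cells carrying a stable Gli1-driven firefly luciferase reporter; series mostly up to about 92 µM; nearly all actives have a fitted effect of over 15% in size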). In outline:
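3T3Gli1-Luc (NIH/3T3 clone, stable Gli1-Luc); 4 hr pre-incubation, then cpd in DMSO 24 hr, 37 C/5% CO2; luciferase reagent 30 min RT; luminescence.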

Test [17] deals with Estrogen receptor (Homo sapiens) (UniProt P03372). Kind of test: qHTS assay to identify small molecule antagonists of the estrogen receptor alpha (ER-alpha) signaling pathway using the BG1 cell line in the presence of 0.1 nM 17-beta-estradiol (AID 1259244). Further: nearly all actives have a fitted effect of over 50% in size. Further: potency means the concentration at half of the fitted maximal effect. The essentials: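 Cells: VM7Luc4E2, endogenous ER-alpha, 4x ERE-luc stable. Pre-culture 5 d, phenol red-free, charcoal-stripped FBS. Plated 24 h, compound + E2 0.1 nM final, 22 h 37C/5% CO2. Readout ONE-Glo luminescence.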
Chain of Estrogen receptor (Homo sapiens) (P03372 whole entry, looked up): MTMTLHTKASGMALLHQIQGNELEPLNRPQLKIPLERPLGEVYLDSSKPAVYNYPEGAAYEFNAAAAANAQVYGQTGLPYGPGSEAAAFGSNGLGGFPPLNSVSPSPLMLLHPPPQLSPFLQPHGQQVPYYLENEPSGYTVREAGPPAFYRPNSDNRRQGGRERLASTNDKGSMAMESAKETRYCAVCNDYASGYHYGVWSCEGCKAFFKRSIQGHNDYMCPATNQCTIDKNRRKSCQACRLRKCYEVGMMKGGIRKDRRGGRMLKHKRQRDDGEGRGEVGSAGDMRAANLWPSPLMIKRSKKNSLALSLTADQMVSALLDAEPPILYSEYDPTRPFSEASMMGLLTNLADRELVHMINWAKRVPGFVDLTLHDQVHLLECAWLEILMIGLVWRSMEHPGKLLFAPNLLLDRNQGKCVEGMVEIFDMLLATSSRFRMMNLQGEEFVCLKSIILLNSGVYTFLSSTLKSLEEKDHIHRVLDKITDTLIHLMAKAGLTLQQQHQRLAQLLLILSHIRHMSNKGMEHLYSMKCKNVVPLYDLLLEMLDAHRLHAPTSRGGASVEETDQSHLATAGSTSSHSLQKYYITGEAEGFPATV

The nature of test [18]: qHTS assay to identify small molecule HDAC inhibitors - cell viability counter screen (AID 1259365). In outline: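 HCT-116 wild-type, overnight attachment; 2hr drug exposure, 37C; CellTiter-Glo luminescent ATP readout after 30min RT.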
Test [19] is described as follows: qHTS assay to identify small molecule HDAC inhibitors (AID 1259364). Further: top concentration of the series differs between compounds; nearly all actives have a fitted effect of over 45% in size. In outline:
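Luminescence from a cell-permeant luminogenic class I/II HDAC substrate reports endogenous deacetylase activity in intact HCT-116 cells treated with compounds for 2 h.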

Test [20] is described as follows: qHTS assay to identify small molecule phospholipidosis (PLD) inducers (AID 1259344; active means well fitted curve in the direction sought with a large enough effect; an effect the other way counts as inactive or inconclusive). In outline: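 Quantitative HTS in HepG2: compound plus LipidTOX Red dye for 24 h, paraformaldehyde fixation with Hoechst 33342, widefield high-content imaging; amiodarone as positive and DMSO as negative control.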

Unmarked numbers belong to inactive results. Results filed as inconclusive are left out. Calls of active or inactive are those of the source. Unless noted, the call rests on the fitted dose curve; in most records, active means well fitted curve in the direction sought with a large enough effect in the repeat runs; inconclusive means weak or mixed curves; inactive means no such curve, though single readings can be large; an effect the other way counts as inactive or inconclusive.
On the % scale 0 is the no-effect control and ±100 the full control effect.

Chain of Androgen receptor (Homo sapiens) (P10275 whole entry, looked up): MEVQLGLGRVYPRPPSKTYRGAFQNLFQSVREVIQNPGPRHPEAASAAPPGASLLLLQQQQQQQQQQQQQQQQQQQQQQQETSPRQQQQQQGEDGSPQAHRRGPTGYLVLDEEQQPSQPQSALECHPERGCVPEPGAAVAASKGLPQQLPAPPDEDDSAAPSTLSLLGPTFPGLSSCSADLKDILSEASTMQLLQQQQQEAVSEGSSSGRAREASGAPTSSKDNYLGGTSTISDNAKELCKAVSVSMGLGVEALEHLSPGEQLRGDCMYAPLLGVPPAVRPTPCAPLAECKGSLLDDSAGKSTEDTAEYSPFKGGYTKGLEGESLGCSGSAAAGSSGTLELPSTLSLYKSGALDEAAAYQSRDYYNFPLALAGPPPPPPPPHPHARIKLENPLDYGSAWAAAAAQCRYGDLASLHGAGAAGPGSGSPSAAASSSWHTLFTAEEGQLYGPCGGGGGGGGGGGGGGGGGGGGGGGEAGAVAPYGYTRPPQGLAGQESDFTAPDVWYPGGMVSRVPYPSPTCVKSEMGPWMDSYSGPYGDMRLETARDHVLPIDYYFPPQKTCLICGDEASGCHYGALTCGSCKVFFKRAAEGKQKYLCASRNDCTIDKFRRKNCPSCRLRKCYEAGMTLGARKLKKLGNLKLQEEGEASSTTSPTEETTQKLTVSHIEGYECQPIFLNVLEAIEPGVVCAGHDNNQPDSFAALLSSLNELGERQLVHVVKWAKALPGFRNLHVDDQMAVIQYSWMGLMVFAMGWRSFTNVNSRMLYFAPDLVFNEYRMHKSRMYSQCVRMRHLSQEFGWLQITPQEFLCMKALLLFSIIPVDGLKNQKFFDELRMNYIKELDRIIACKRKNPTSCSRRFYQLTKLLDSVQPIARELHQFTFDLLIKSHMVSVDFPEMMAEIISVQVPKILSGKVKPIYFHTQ

With `CCOP(=O)(OCC)Oc1nc(Cl)c(Cl)cc1Cl`, the Potency entry in test [1], in test [2], in test [3], in test [4], in test [5] and in test [6] was “inactive” each time. For the same compound, the Potency entry in [7], in [8], in test [9], in test [10], in test [11] and in [12] was “inactive” throughout. Besides, the Potency result in test [13], in [14], in [15] and in test [16] was “inactive” each time.

Turning to `O=NN(CCO)CCO`, the Potency result in test [1], in test [2], in [3], in test [4], in test [5] and in test [6] was “inactive” in each case. Moreover, the Potency entry in test [7], in [8], in [9], in [10], in test [11] and in [12] was “inactive” in each case. The Potency result in test [13], in test [17], in test [18], in test [14], in [15] and in [16] was “inactive” each time.

`C=CC(=O)[O][Sn]([CH2]CCC)([CH2]CCC)[CH2]CCC`: the Potency in [1] is 3470 nM (active); in test [3], 692 nM (active); in test [4], 21900 nM (active); in [5], 549 nM (active); in test [6], 436 nM (active); in test [7] it was 871 nM (active). The Potency in [8] is 24500 nM (active); in test [10] it was 977 nM (active); in [11] it was 27300 nM (active); in test [12], 1090 nM (active); in test [13], 545 nM (active); in test [17] it was 1720 nM (active). Moreover, the Potency in test [14] was 243 nM (active); in [15], 1090 nM (active). Also, the Potency result in [2], in [9], in test [19] and in [16] was “inactive” each time.

`CC(Cc1ccccc1)N(C)Cc1ccco1` (configuration not stated): the Potency entry in test [1], in test [2], in [3], in [4], in test [5] and in [6] was “inactive” in each case. Besides, the Potency entry in test [7], in test [8], in test [9], in test [10], in test [11] and in test [12] was “inactive” throughout. The Potency result in [13], in test [17], in test [19], in test [18], in test [14] and in test [15] was “inactive” throughout. The Potency result in test [16] was “inactive”.

As to `CCN(CC)CCc1c[nH]c2ccccc12`, the Potency result in test [1], in [2], in test [3], in [4], in test [5] and in test [6] was “inactive” throughout. For the same compound, the Potency entry in test [7], in test [8], in [9], in test [10], in test [11] and in test [12] was “inactive” throughout. The Potency entry in test [17], in test [18], in [14], in [15] and in test [16] was “inactive” in each case. For the same compound, the compound was classed as inactive in [20].

Turning to `CCC[CH2][Sn]([CH2]CCC)([CH2]CCC)[O][Sn]([CH2]CCC)([CH2]CCC)[CH2]CCC`, the Potency is 339 nM (active) in test [1]; 537 nM (active) in test [3]; 2140 nM (active) in test [4]; 676 nM (active) in test [5]; 191 nM (active) in test [6]; 269 nM (active) in test [7]. For the same compound, the Potency in test [8] is 1700 nM (active); in [10], 676 nM (active); in [12] it was 533 nM (active); in [13] it was 189 nM (active); in [17], 377 nM (active); in [14], 212 nM (active). Further, in [15], the Potency was 377 nM (active). Further, the cytotoxicity in [2] was 5.3% [at 6.97 µM]. Also, the activity change, negative = cytotoxicity in test [9] is 23.4% [at 6.97 µM]; in test [11] it was -23.5% [at 8.39 µM]. Besides, in test [19], the activity change, negative = inhibition was 2.24% [at 8.39 µM]. The activity change in test [16] is -10.2% [at 8.39 µM, active compounds read high].

(Values after PubChem BioAssay (Tox21).)
